PubChem BioAssay (Tox21)
Values joined by “and” are separate entries in the source; they are usually repeats but may differ in a detail not shown here. Equal entries are not always repeated. Records with an inconclusive call do not appear. Entries that show only a call come without a potency. Where a structure was tested more than once in an assay, its records may differ in their call. Active and inactive are the calls of the source. Unless noted, calls come from the whole dose curve; as a rule, active = well fitted curve in the direction sought with a large enough effect in the repeat runs; inconclusive = weak or mixed curves; inactive = no such curve, though single readings can be large; an effect the other way counts as inactive or inconclusive.

Experiments:
[1] = qHTS assay to identify small molecule antagonists of the glucocorticoid receptor (GR) signaling pathway - cell viability counter screen (AID 720693); note: nearly all actives have a fitted effect of over 55% in size; note: potency is the fitted concentration of half-maximal effect
[2] = qHTS assay for identifying genotoxic compounds that show differential cytotoxicity against isogenic chicken DT40 cell lines with known DNA damage response pathways - wild type cell line (AID 743012); note: nearly all actives have a fitted effect of over 60% in size; note: potency is the fitted concentration of half-maximal effect
In short: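 Endpoint: CellTiter-Glo luminescence, 30 min RT. Cells: wild type DT40, 300/well. Exposure: compounds in DMSO, 40 h, 37 C/5% CO2, after ~0.5 h pre-incubation.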

[3] = qHTS assay for identifying genotoxic compounds that show differential cytotoxicity against isogenic chicken DT40 cell lines with known DNA damage response pathways - Rev3 mutant cell line (AID 743014); note: nearly all actives have a fitted effect of over 55% in size; note: potency is the fitted concentration of half-maximal effect
[4] = qHTS assay for identifying genotoxic compounds that show differential cytotoxicity against isogenic chicken DT40 cell lines with known DNA damage response pathways - Rad54/Ku70 mutant cell line (AID 743015); note: nearly all actives have a fitted effect of over 60% in size; note: potency is the fitted concentration of half-maximal effect
[5] = qHTS assay to identify small molecule antagonists of the androgen receptor (AR) signaling pathway - cell viability counter screen (AID 743033; note: nearly all actives have a fitted effect of over 45% in size; note: potency is the fitted concentration of half-maximal effect)
[6] = molecular target: Androgen receptor (Homo sapiens) (UniProt P10275); assay: qHTS assay to identify small molecule agonists of the androgen receptor (AR) signaling pathway using the MDA cell line (AID 743040; note: nearly all actives have a fitted effect of over 20% in size)
In short: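 Luciferase agonist assay: 16 h compound exposure at 37C without CO2 in MDA-kb2 AR-luc cells, whose MMTV promoter responds to both AR and GR. Luminescence measured after 30 min room-temperature incubation with ONE-Glo.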

[7] = qHTS assay to identify small molecule antagonists of the androgen receptor (AR) signaling pathway using the MDA cell line - cell viability counter screen (AID 743041; note: nearly all actives have a fitted effect of over 45% in size)
In short: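 Viability read by CellTiter-Fluor fluorescence in the same wells as the antagonist screen, added after 15.5 h of a 16 h, 37C exposure. Human breast carcinoma MDA-kb2 AR-luc cells, compounds co-dosed with agonist R1881.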

[8] = molecular target: Androgen receptor (Homo sapiens) (UniProt P10275); assay: qHTS assay to identify small molecule antagonists of the androgen receptor (AR) signaling pathway using the MDA cell line (AID 743042; note: nearly all actives have a fitted effect of over 55% in size; note: potency is the fitted concentration of half-maximal effect)
In short: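 Antagonist mode: compounds plus R1881 agonist added to MDA-kb2 AR-luc cells, incubated 16 h at 37C. Luciferase reporter luminescence quantified, with multiplexed CellTiter-Fluor readout for cell viability.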

[9] = qHTS assay to identify small molecule antagonists of the thyroid receptor (TR) signaling pathway - cell viability counter screen (AID 743064); note: nearly all actives have a fitted effect of over 50% in size; note: potency is the fitted concentration of half-maximal effect
In short: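 Rat GH3 pituitary tumor cells stably expressing two TR response elements driving luciferase were plated, rested 4 h, then dosed with library compounds and T3 (1 nM final). After 23.5 h at 37 °C, CellTiter-Fluor was added for 30 min and fluorescence recorded.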

[10] = molecular target: Androgen receptor (Homo sapiens) (UniProt P10275); assay: qHTS assay to identify small molecule antagonists of the androgen receptor (AR) signaling pathway (AID 743035; active = well fitted inhibition curve with a large enough effect in the signal ratio in the repeat runs, not every such curve was filed as active; the % refers to the signal ratio)
In short: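 R1881 agonist challenge of a HEK293 UAS-beta-lactamase AR reporter line in the presence of compound (16 h, 37C); signal taken as FRET fluorescence after 2 h with LiveBLAzer B/G substrate at room temperature.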

Chain of Androgen receptor (Homo sapiens) (P10275 whole entry, looked up): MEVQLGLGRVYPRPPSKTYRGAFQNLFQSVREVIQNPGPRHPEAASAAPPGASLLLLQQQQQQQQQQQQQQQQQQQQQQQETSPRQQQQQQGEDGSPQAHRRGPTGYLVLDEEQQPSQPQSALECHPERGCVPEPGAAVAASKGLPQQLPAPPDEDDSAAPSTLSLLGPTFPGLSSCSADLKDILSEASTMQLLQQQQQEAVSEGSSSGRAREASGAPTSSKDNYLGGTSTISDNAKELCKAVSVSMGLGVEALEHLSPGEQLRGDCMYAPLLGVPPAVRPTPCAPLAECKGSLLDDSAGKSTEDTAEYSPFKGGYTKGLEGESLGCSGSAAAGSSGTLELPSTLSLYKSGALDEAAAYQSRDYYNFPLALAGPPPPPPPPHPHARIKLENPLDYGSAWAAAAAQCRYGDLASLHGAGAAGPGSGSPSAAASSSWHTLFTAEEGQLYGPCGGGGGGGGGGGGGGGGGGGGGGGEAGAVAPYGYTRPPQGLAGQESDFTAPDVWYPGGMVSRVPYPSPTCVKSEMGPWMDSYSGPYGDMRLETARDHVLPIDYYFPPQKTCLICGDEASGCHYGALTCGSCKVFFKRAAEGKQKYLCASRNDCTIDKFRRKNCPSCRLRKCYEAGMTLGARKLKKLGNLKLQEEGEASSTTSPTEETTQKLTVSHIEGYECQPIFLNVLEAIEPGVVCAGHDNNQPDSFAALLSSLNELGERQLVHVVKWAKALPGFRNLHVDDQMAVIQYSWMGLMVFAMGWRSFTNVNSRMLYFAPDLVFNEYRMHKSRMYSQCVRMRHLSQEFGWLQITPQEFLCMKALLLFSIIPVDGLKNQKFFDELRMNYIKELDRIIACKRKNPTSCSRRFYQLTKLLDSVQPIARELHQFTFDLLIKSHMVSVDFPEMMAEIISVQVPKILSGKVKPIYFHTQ

| Compound | Potency [1] | Potency [2] | Potency [3] | Potency [4] | Potency [5] | Potency [6] | Potency [7] | Potency [8] | Potency [9] | Potency [10] |
| --- | --- | --- | --- | --- | --- | --- | --- | --- | --- | --- |
| O=NN(CCCl)C(=O)NCCCl | inactive | inactive | inactive | inactive | inactive | inactive | inactive | inactive | inactive |  |
| O=S(=O)(O)CO | inactive | inactive | inactive | inactive | inactive |  | inactive |  |  |  |
| CCC(C)(C)C(=O)O | inactive | inactive | inactive | inactive | inactive |  | inactive | inactive | inactive | inactive |
| NC(=O)CCCCC(N)=O | inactive | inactive | inactive | inactive | inactive |  | inactive |  |  |  |
| CC(C)(C)CCCCCCOC(=O)c1ccccc1C(=O)OCCCCCCC(C)(C)C | inactive | inactive | inactive | inactive | inactive |  | inactive |  |  |  |
| CCN(CC)c1ccc(C(=C2C=CC(=[N+](CC)CC)C=C2)c2ccc(S(=O)(=O)O)cc2S(=O)(=O)[O-])cc1 | 21.9 µM (active) | 24.3 µM (active) | inactive | inactive | 21.9 µM (active) | inactive | inactive | inactive | inactive | inactive |
| CCC(Cl)CC(Cl)C(Cl)C(Cl)C(Cl)C(C)Cl (centres undefined) | inactive | inactive | inactive | inactive | inactive | inactive | inactive | inactive | inactive |  |
| CCCCCc1ccco1 | inactive | 39.8 µM (active) | 44.7 µM (active) | 31.6 µM (active) | inactive |  | inactive |  |  |  |
| CCc1ccc(C)cc1 | inactive | inactive | inactive | inactive | inactive | inactive | inactive | inactive |  | inactive |
| Nc1cccc2c(N)cccc12 | inactive | 54.5 µM (active) | 47.2 µM (active) | 41.6 µM (active) | inactive | inactive |  |  |  |  |
| Nc1ccc(F)cc1 | inactive | inactive | inactive | inactive | inactive | inactive | inactive | inactive | inactive | inactive |
| CCCCCCCCCCCCCC(=O)OCC(O)CO (centres undefined) | inactive | inactive | 43.3 µM (active) | 43.3 µM (active) | inactive | inactive | inactive | inactive | inactive | inactive |
| CC(=O)c1ccc[nH]1 | inactive | inactive | inactive | inactive | inactive | inactive | inactive | inactive |  |  |
| CN1C(CSCC(F)(F)F)Nc2cc(Cl)c(S(N)(=O)=O)cc2S1(=O)=O (centres undefined) | inactive | 11.9 µM (active) | 26.6 µM (active) | 23.7 µM (active) | inactive | inactive | inactive | inactive | inactive | inactive |
| C[C@@H]1[C@H](O)[C@@H](C)/C=C/C=C\C=C\C=C\C=C\C=C\C=C\[C@H](O[C@@H]2O[C@H](C)[C@@H](O)[C@H](N)[C@@H]2O)C[C@@H]2O[C@](O)(C[C@@H](O)C[C@@H](O)[C@H](O)CC[C@@H](O)C[C@@H](O)CC(=O)O[C@H]1C)C[C@H](O)[C@H]2C(=O)O (stereo in doubt) | inactive | inactive | inactive | inactive and 61.1 µM (active) | inactive |  | inactive |  |  |  |
| C1=CCC2CC=CC2C1 (centres undefined) | inactive | inactive | inactive | inactive | inactive | inactive | inactive | inactive |  | inactive |
| CCCC(=O)OC(=O)CCC | inactive | inactive | inactive | inactive | inactive |  | inactive |  |  |  |
| CC(=O)C(C)=O | inactive | inactive | inactive | inactive | inactive |  | inactive |  |  |  |
| CNS(=O)(=O)c1cc(C(=O)N2CCC(CCN3C4CCC3CC(n3c(C)nc5ccccc53)C4)(c3cccc(F)c3)CC2)c(Cl)cc1F (centres undefined) | 54.9 µM (active) | 3.06 µM (active) | 5.45 µM (active) | 6.11 µM (active) | 15.5 µM (active) | inactive |  | 34.4 µM (active) | 54.5 µM (active) |  |
| CCCCCCCC(=O)OCCCCCC | inactive | inactive | inactive | inactive | inactive | inactive | inactive | inactive |  | inactive |
| NC(=O)c1ccccc1[N+](=O)[O-] | inactive | inactive | inactive | inactive | inactive |  | inactive |  |  |  |
| CCCCC[C@H](O)/C=C/[C@H]1[C@H](O)CC(=O)[C@@H]1C/C=C\CCCC(=O)O | inactive | inactive | inactive | inactive | inactive | inactive | inactive |  |  |  |
| Cc1ccc(NC(=O)N(C)C)cc1NC(=O)N(C)C | inactive | inactive | inactive | inactive | inactive |  | inactive |  |  |  |
| CC1CCC(C(C)CS)CC1S (centres undefined) | 49 µM (active) | inactive | inactive | inactive | inactive | inactive | inactive | inactive |  | inactive |
| COc1ccc2nc(S(=O)Cc3ncc(C)c(OC)c3C)[nH]c2c1 (centres undefined) | inactive | 21.1 µM (active) and inactive | 26.6 µM (active) and inactive | 26.6 µM (active) | inactive |  | inactive |  |  |  |
| CCOC(=O)C(C)O (centres undefined) | inactive | inactive | inactive | inactive | inactive |  | inactive |  |  |  |
| CCCc1nc2c(C)cc(-c3nc4ccccc4n3C)cc2n1Cc1ccc(-c2ccccc2C(=O)O)cc1 | inactive | inactive | inactive | inactive | inactive |  | inactive |  |  |  |

| Compound | Potency [1] | Potency [2] | Potency [3] | Potency [4] | Potency [5] | Potency [6] | Potency [7] | Potency [8] | Potency [9] | Potency [10] |
| --- | --- | --- | --- | --- | --- | --- | --- | --- | --- | --- |
| ClC1=C(Cl)C1(Cl)Cl | inactive | inactive | inactive | inactive | inactive |  | inactive |  |  |  |
| O=c1[nH][nH]c(=O)c2cc([N+](=O)[O-])ccc12 | inactive | inactive | inactive | inactive | inactive |  | inactive |  |  |  |
| Cc1cccc2sc(N)nc12 | inactive | inactive | inactive | inactive | inactive |  | inactive |  |  |  |
| O=C1CC[C@@H](C(=O)O)N1 | inactive | inactive | inactive | inactive | inactive | inactive |  | inactive |  | inactive |
| CC1CCCC(=O)C1=O (centres undefined) | inactive | inactive | inactive | inactive | inactive | inactive | inactive | inactive | inactive | inactive |
| O=C(O)CCC(=O)c1ccc(-c2ccccc2)cc1 | inactive | inactive | inactive | inactive | inactive | inactive | inactive | inactive |  | inactive |
| CCOC(=O)c1ccc(NC(=O)CN2CCCCC2)cc1 | inactive | 11.9 µM (active) | 10.6 µM (active) | 10.6 µM (active) | inactive | inactive | inactive | inactive | inactive | inactive |
| C=CC(=O)NC(C)C | inactive | inactive | inactive | inactive | inactive |  | inactive |  |  |  |
| C1CCCCC1 | inactive | inactive | inactive | inactive | inactive |  | inactive |  |  |  |
| Cc1ccc(Cl)cc1N | inactive | inactive | inactive | inactive | inactive |  | inactive |  | inactive |  |
| CC(=O)NNC(C)=O | inactive | inactive | inactive | inactive | inactive |  | inactive |  | inactive |  |
| O=c1[nH]c2cc(C(F)(F)F)c(N3CCOCC3)cc2n(CP(=O)(O)O)c1=O | inactive | inactive | inactive | inactive | inactive |  | inactive |  | inactive |  |
| O=[N+]([O-])c1ccc2ncccc2c1 | inactive | inactive | inactive | inactive | inactive |  | inactive |  | inactive |  |
| C=CC(=O)O | inactive | inactive | inactive | inactive | inactive |  | inactive |  |  |  |
| CN=C(N)NC(=O)Nc1c(C)cccc1C | inactive | inactive | inactive | inactive | inactive |  | inactive |  |  |  |
| CC(CN(CCN(CC(C)OCCO)CC(C)OCCO)CC(C)OCCO)OCCO (centres undefined) | inactive | 18.6 µM (active) | 10.5 µM (active) | 20.9 µM (active) | inactive |  | inactive |  | inactive |  |
| O=C(O)CNC(=O)c1ccccc1I | inactive | inactive | inactive | inactive | inactive |  | inactive |  | inactive |  |
| O=C1OC(=O)c2c(Br)c(Br)c(Br)c(Br)c21 | inactive | inactive | inactive | inactive | inactive |  | inactive |  |  |  |
| O=C1NC(=O)c2cccc3cccc1c23 | inactive | inactive | inactive | 48.6 µM (active) | inactive |  | inactive |  | inactive |  |
| Nc1ccn([C@H]2CS[C@@H](CO)O2)c(=O)n1 | inactive | inactive | inactive | inactive | inactive |  | inactive |  |  |  |
| Cc1ccc(Nc2c(F)cccc2Cl)c(CC(=O)O)c1 | inactive | inactive | inactive | inactive | inactive |  | inactive |  | inactive |  |
| CCCCCCCCCCCCCCCCCC(=O)OCC(CC)CCCC (centres undefined) | inactive | inactive | inactive | inactive | inactive |  | inactive |  | inactive |  |
| CC1C(C)(C)C2=C(C(=O)CCC2)C1(C)C (centres undefined) | inactive | inactive | inactive | inactive | inactive |  | inactive |  |  |  |
| O=P(O)(O)Oc1ccccc1 | inactive | inactive | inactive | inactive | inactive |  | inactive |  | inactive |  |
| O=C(Nc1ccc(C(=O)O)c(O)c1)c1ccccc1 | inactive | inactive | inactive | inactive | inactive |  | inactive |  |  |  |
| CNCc1ccc(NC(=O)c2c[nH]c3c2C(=O)CCC3)cc1 | inactive | 61.1 µM (active) | 54.5 µM (active) | 54.5 µM (active) | inactive |  | inactive |  | inactive |  |
